A selection: hits, their analogues and other compounds. The true share with any hit is near 2.8%.
KKLEB cytotox: reduces viability of KKLEB cystic fibrosis airway cells; KKLEB CF airway cells viability, ATPlite luminescence, overnight; hits give low values; cells stimulated with P. aeruginosa culture filtrate; activity change (cytotoxicity), % at 5 µM; 0.36% of 360,000 active; AID 602141;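 active means corrected activity change at or below -50% at 5 µM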
MITF TRPM1 inh: MITF TRPM1 promoter inhibition in SK-MEL-5 cells | AID 488899 | inhibition, % at 12.5 µM | 0.83% of 330,000 active | SK-MEL-5 TRPM1 promoter luciferase, 24 h;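 active means mean inhibition across replicates of 60% or more, whatever share of single replicates reaches that level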
HIF-2a inh: inhibitors of HIF-2a; 786-0 RCC cells HIF-2a reporter, luciferase luminescence, overnight; inhibition, % at 18.8 µM; 0.72% of 360,000 active;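 active means inhibition of the luminescence signal of 40% or more relative to plate controls, in a single-dose primary screen at 18.75 µM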
CF NFkB inh: inhibitors of cystic fibrosis induced NF-kB; AID 588850; KKLEB NF-kB-GFP reporter, PAF-induced, GFP fluorescence overnight; 0.86% of 360,000 active; inhibition, % at 5 µM;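 active means at least 50% inhibition at 5 µM, scaled per plate between neutral and stimulator controls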;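 further: PAF is a Pseudomonas aeruginosa culture filtrate used as stimulus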
Beta2AR agonist: agonists of human beta-2 adrenergic receptor inducing internalization. Am2.2-beta2AR cells, FAP receptor internalization, flow cytometry. response, % (test concentration not listed). P07550. 0.43% of 340,000 active;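 active means response above a set limit, near 3 SD of response in nonfluorescent compounds, cut at about 42% in these data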
Target sequence (P07550 whole entry, looked up): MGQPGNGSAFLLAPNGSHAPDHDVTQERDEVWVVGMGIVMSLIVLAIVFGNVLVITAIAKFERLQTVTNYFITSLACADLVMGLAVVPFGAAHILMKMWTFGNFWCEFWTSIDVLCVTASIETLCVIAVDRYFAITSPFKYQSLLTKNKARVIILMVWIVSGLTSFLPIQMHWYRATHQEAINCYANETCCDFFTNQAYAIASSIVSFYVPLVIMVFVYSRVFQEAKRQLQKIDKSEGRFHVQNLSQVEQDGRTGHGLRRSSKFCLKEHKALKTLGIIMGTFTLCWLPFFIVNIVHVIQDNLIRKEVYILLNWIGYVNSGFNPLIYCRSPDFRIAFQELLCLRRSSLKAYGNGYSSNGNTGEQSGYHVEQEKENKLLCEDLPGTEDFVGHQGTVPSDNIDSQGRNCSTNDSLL
Peg3 promoter: Peg3 promoter activity inhibition. HeLa PEG-Prom luciferase reporter, luminescence, overnight. inhibition, % at 20 µM. 1.7% of 360,000 active;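 active means inhibition of at least 50% at 20 µM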
Beta2AR ag CP1: agonists of human beta-2 adrenergic receptor; shares compounds with Beta2AR agonist; Am2.2-beta2AR cells, FAP surface receptor, flow cytometry; hits give low values; percent response (surface receptor), % at 10 µM; 25% of 1,100 active;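 active means surface receptor percent response at or below 58%, roughly 3 SD from nonfluorescent compounds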
B2AR FAP counter: flagged in Am2.2 fluorescence counterscreen for beta-2AR agonists; shares compounds with Beta2AR agonist; Am2.2 cells, FAP fluorogen flow cytometry; hits give low values; calls only at 10 µM; 1,100 tested, under 10 active;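 active means percent response below a set limit in fluorescence channel 1 and below 50% in channel 8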
Large screens that a line does not name were inactive (follow-up assays come after a bar, where shown).

O=C(CSc1nnc(-c2ccncc2)n1Cc1ccco1)N1c2ccccc2Sc2ccc(Cl)cc21	Beta2AR agonist 85 | Beta2AR ag CP1 6.7 | B2AR FAP counter inactive
c1ccc2sc(N3CCOCC3)nc2c1	none
CN1CCN(C(=O)CCN2C(=O)/C(=C\c3ccc(Cl)cc3)SC2=S)CC1	none
CC(C)Cc1nc2oc3c(NCC(C)O)ncnc3c2c2c1CCCC2 (stereo not drawn)	none | Beta2AR ag CP1 inactive | B2AR FAP counter inactive
Cc1cc2c(cc1C)-n1nnnc1C(N(C)Cc1ccccc1)C(=O)N2 (stereo not drawn)	none (no result: KKLEB cytotox, MITF TRPM1 inh, CF NFkB inh, Beta2AR agonist, Peg3 promoter)
CN(CCCN1CCOCC1)Cc1cn(C)nc1-c1ccccc1F	none | Beta2AR ag CP1 inactive | B2AR FAP counter inactive
O=C(c1cc(-c2ccc(Cl)cc2)n(-c2cc(Cl)ccc2Cl)n1)N1CCOCC1	Beta2AR agonist 61.6 | Beta2AR ag CP1 inactive | B2AR FAP counter inactive
NC(=O)CC(NC(=O)Cc1ccc(Cl)cc1)c1ccc(NC2CCCCCCC2)c([N+](=O)[O-])c1 (stereo not drawn)	none
CCn1c(SCC#N)nc2ccccc2c1=O	none
COc1ccc(C2/C=C\CN(C(=O)c3ccccc3)CC(=O)N2Cc2cccc(F)c2)cc1 (stereo not drawn)	none | Beta2AR ag CP1 inactive | B2AR FAP counter inactive
CCNC(=O)C1CCCN(C(=O)c2cc(C)oc2C)CC1 (stereo not drawn)	none (no result: MITF TRPM1 inh, Beta2AR agonist)
O=c1oc2ccccc2c(O)c1Cc1cc(Cl)c2cccnc2c1O	none
Cc1ccc(SCc2[nH]nc3c2C2(CCSCC2)C(C#N)=C(N)O3)cc1	none
Cn1c(=N)n(CC(=O)c2ccc(Br)cc2)c2ccccc21	Beta2AR agonist 43 | Beta2AR ag CP1 16 | B2AR FAP counter inactive
N#Cc1ccc(C(=O)Nc2cc(S(=O)(=O)Nc3ccc(Cl)cc3)ccc2N2CCCCC2)cc1	Beta2AR agonist 44 | Beta2AR ag CP1 inactive | B2AR FAP counter inactive
Cc1nc(C(F)(F)F)ccc1C(=O)N1CCC(C)(C(=O)O)C1 (stereo not drawn)	none (no result: MITF TRPM1 inh, Beta2AR agonist)
Nc1c(Br)cc(Br)c2c1[nH]c(=O)c1ccccc12	none (no result: MITF TRPM1 inh, Beta2AR agonist)
COc1ccc(C(CNC(=O)Cc2cc(OC)c(OC)c(OC)c2)N2CCCC2)cc1 (stereo not drawn)	none
CNC(C)C(=O)NC(C(=O)NC(C)C(=O)NNc1ccccc1)C(C)C (stereo not drawn)	none (no result: MITF TRPM1 inh, Beta2AR agonist)
CCN(CCO)c1ncnc2c1sc1nc(CC(C)C)c3c(c12)CC(C)(C)OC3	none | Beta2AR ag CP1 24.7 | B2AR FAP counter inactive
CCCCCCCCCn1c2c(c(=N)c3c1CCC3)CCCC2	KKLEB cytotox -56, MITF TRPM1 inh 92, Beta2AR agonist 80, Peg3 promoter 104 | Beta2AR ag CP1 inactive | B2AR FAP counter inactive
c1ccc(-c2nc(-c3nccc4ccccc34)oc2-c2ccccc2)cc1	none
CC1(C)Cc2nc(-c3ccccc3)nc(SCC(=O)N3CCCC3)c2CO1	none
CC1CCCN(C(=O)COC(=O)c2ccc[nH]c2=O)C1 (stereo not drawn)	Beta2AR agonist 51.0 | Beta2AR ag CP1 inactive | B2AR FAP counter inactive
CC(NCc1ccc(OCc2ccc(Cl)cc2)cc1)C(O)c1ccccc1 (stereo not drawn)	Beta2AR agonist 79, Peg3 promoter 104 | Beta2AR ag CP1 inactive | B2AR FAP counter inactive
Cn1nc(-c2ccc(C(=O)NCCO)cc2)c2ccccc2c1=O	none | Beta2AR ag CP1 inactive | B2AR FAP counter inactive
CCCCOc1cccc(C(=O)Nc2ccc(NC(=O)c3ccco3)cc2)c1	Beta2AR agonist 69 | Beta2AR ag CP1 35 | B2AR FAP counter inactive
Cc1ccc(-n2nnc3c(SCC(=O)NCC4CCCO4)ncnc32)cc1 (stereo not drawn)	Beta2AR agonist 51 | Beta2AR ag CP1 inactive | B2AR FAP counter inactive
COc1ccc(C(=O)Nc2nc3cc4c(cc3s2)OCCO4)c(OC)c1	Beta2AR agonist 54 | Beta2AR ag CP1 inactive | B2AR FAP counter inactive
COCCNC(=O)CCSc1nc(-c2ccc(OC)cc2)cc(C(F)(F)F)n1	none
O=c1[nH]c2ccccc2cc1CN(Cc1ccco1)S(=O)(=O)c1ccc(F)cc1	none | Beta2AR ag CP1 inactive | B2AR FAP counter inactive

Compound activity deposited in PubChem by several laboratories.
